This assay concerns the target AMP-activated protein kinase, AMPK (Homo sapiens) (UniProt P54646+O43741+P54619+Q9UGJ0+Q9Y478+Q13131+Q9UGI9). The experiment in a line: AMP-dependent Kinase enzyme assay. An in vitro enzyme assay that detects ADP turnover that is directly proportional to AMPK activity. This uses naive AMPK that is activated during the assay with MK-8722. The assay is classed as functional. Set-up: scale not given: direction of the effect not stated beside the values. The conditions noted are these: 30 µM.
Take `CN(CCOc1ccccc1F)C1CCOC1=O` (centres undefined): the Percent Effect was -5.42%.
On to `Cc1c(C(=O)NC2CCCC2)nnn1-c1ccccc1`, for which the Percent Effect is -3.83%.
Take `CCCN(CCc1ccccn1)C(=O)CCc1cnn(C)c1`: the Percent Effect was 4.13%.
With `O=C(NCCN1CCOC1=O)c1cnc(-c2cccnc2)nc1`, the Percent Effect is -1.72%.
The same measure for `Fc1ccc(N2CCCN(c3ccc(Cn4ccnc4)cn3)CC2)cc1`: -3.34%.
As for `COc1nccc(N2CC[C@@H](N3CCN(C)CC3)[C@H](O)C2)c1C#N`, the Percent Effect is -9.72%.
The same measure for `CSCCC(NC(N)=O)C(=O)NCc1ccc(-n2cccn2)cc1` (centres undefined): 0.578%; for `FC(F)(F)Oc1cccc(CNCc2ccc(-n3cncn3)nc2)c1`: 12.8%; for `O=C(O)CC(CC(=O)N(Cc1ccsc1)C1CC1)c1cccs1` (centres undefined): -2.55%.
The same measure for `O=C(NCC1CCCO1)Nc1nnc(C(F)(F)F)s1` (centres undefined): 3.01%.
In the case of `CC(Cc1cccc(F)c1)C(=O)NS(=O)(=O)c1ccc(F)cc1` (centres undefined), the Percent Effect is 0.261%.
Take `O=S(=O)(NCc1ccnc(-n2ccnc2)c1)c1cncc(Cl)c1`: the Percent Effect worked out at 0.0234%.
Take `CN(C)CC1(O)CCCN(C(=O)Cn2nc3ccccc3n2)CC1` (centres undefined): the Percent Effect is -12.7%.
For `CN1CCN(C)C(CNc2c(C#N)cnc3ccc(Cl)cc23)C1` (centres undefined), the Percent Effect worked out at 8.02%.
The same measure for `CNC(=O)Cc1ccc(NC(=O)NCC(C)c2ncc(C)s2)cc1` (centres undefined): -3.25%.
The figure for `CCCNc1ncc(CN2CCOC(Cc3cccc(F)c3)C2)cn1` (centres undefined) is 6.84%; for `CCCc1ccc(CN2CCC3(CCC(=O)N(CCO)C3)CC2)o1` it is 12.9%.
Regarding `CN1CCN(CCCOc2ccccc2CN2C[C@H]3CC[C@H]2C3)CC1`, the Percent Effect is -5.02%.
For `CCOc1ccc2cc(C(=O)NCCC(=O)N(C)C)[nH]c2c1`, the Percent Effect was -3.77%.
The same measure for `OC(CNCCc1nnc2ccccn12)c1ccc(F)c(F)c1` (centres undefined): 14.5%; for `Cc1ncsc1C(=O)NCCN1CCCCCC1=O`: -13.5%.
Take `Cc1cnc(C(=O)N2CC(=O)N(c3ccccc3Cl)CC2C)cn1` (centres undefined): the Percent Effect came out at 12.5%.
Regarding `CC(=O)N1CCC1c1nc(-c2ccc(C)s2)no1` (centres undefined), the Percent Effect came to 7.59%.
For the compound `CC(O)CN1CCN(C(=O)CCOc2ccccc2F)CC1` (centres undefined), the Percent Effect is -1.3%.
`Cn1cccc1C1CCCN1Cc1noc(C(C)(C)C)n1` (centres undefined): the Percent Effect was -15%.
For the compound `CCc1nn(C)c(Cl)c1CN(CC)Cc1cnn(CC)c1`, the Percent Effect amounted to 1.72%.
For the compound `CC(C)Cn1ncc(C(=O)O)c1C1CC1`, the Percent Effect was 5.05%.
`O=C(c1cnn2ccccc12)N1CCCC(OCc2ccccn2)C1` (centres undefined): the Percent Effect was 14.8%.
`O=C(O)C1(O)CCN(c2ccc3cccc(Cl)c3n2)CC1`: the Percent Effect was 13.6%.
The same measure for `Cc1cc(C(N)=O)ccc1NC(=O)N1CCN(c2cccs2)CC1`: -2.73%.
In the case of `CC(NC(=O)NCc1ccccn1)c1cccs1` (centres undefined), the Percent Effect was -0.209%.
As to `CC(C)(C)c1cc(CNC(=O)c2cc(COc3ccccc3)[nH]n2)[nH]n1`, the Percent Effect stood at 17.9%.
The same measure for `CCC(C)(CC(=O)OC)NCc1c(C)noc1C` (centres undefined): 4.75%.
The same measure for `CN1CC2(CCCN(C(=O)Cc3cccc(O)c3)C2)OC1=O` (centres undefined): 8.24%; for `CN(C(=O)c1ccncc1)c1nnc(C2CCOC2)s1` (centres undefined): 12.1%; for `Cc1nc(N(C)C)ncc1C(=O)N(Cc1ccncc1)CC1CCCO1` (centres undefined): -6.01%.
With `CC(C)c1nccn1CC1CCCN1Cc1nc2ccccc2n1C` (centres undefined), the Percent Effect was found to be 4.02%.
Consider `COc1nccc(N2CC[C@H](N3CCOCC3)[C@H](CCCO)C2)c1C#N`, for which the Percent Effect was -3.46%.
The figure for `NC(=O)c1csc(N2C[C@@H](CN3CCOCC3)[C@@H](CO)C2)n1` is 3.19%.

The record behind these values is ChEMBL document CHEMBL3988442, “University of Dundee, Small-Polar-MMV Screening Library” (2021).
